What all share (assay): DAPPL (digital affinity profiling via proximity ligation, sequencing); 10 mM Tris-HCl pH 7.5, 50 mM NaCl, 1 mM DTT, 4% glycerol, room temperature, 30 min; GST-TFs on glutathione beads, 16-mer random dsDNA library, 0.1% formaldehyde crosslink after washing; high values mean tight binding
Common to all, as to details: protein: recombinant; tags: N-terminal GST; dsDNA, one strand shown

In one assay the target is T1, ELK1 (Homo sapiens, UniProt P19419 1-428).
T1 sequence: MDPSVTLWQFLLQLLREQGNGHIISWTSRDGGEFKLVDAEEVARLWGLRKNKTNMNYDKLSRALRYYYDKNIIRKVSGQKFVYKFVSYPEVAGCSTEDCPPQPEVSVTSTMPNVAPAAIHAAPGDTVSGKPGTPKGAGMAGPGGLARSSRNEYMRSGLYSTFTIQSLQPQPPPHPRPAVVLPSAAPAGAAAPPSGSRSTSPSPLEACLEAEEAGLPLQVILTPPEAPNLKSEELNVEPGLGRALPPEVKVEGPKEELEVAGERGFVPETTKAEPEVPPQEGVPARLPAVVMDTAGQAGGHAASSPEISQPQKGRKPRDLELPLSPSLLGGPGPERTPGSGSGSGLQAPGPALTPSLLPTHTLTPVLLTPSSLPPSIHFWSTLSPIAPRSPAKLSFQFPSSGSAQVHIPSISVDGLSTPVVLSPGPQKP
In outline: (§1)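 A tag-only sample was pooled with DNA-barcoded human transcription factors that had been expressed in yeast as GST fusions and captured on glutathione beads. The pools were incubated for 30 min at room temperature with 200 nmole of a random double-stranded 16-mer DNA library in Tris/NaCl/DTT/glycerol buffer, then washed, crosslinked with 0.1% formaldehyde, proximity-ligated (BsaI/T4 ligase, 1 h, 37 °C), PCR-amplified and sequenced on an Illumina NextSeq500. Binding signal is each hexamer's read frequency for a factor divided by its frequency for the tag-only sample.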

Another assay deals with T2, GABPA (Homo sapiens, UniProt Q06546 1-454).
T2 sequence: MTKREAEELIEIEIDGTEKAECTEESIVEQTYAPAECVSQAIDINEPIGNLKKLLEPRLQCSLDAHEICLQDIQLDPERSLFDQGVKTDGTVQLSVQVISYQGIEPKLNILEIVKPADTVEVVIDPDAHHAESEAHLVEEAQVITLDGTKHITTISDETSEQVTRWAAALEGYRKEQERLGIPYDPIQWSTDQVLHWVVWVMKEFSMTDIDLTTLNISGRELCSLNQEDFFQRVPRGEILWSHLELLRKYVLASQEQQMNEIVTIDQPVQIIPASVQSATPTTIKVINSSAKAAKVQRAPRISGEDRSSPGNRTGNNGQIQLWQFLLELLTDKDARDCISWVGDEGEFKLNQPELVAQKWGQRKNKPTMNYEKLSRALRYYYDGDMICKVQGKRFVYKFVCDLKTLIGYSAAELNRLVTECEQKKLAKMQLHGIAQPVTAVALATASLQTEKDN
In outline:
as §1

For a further assay, the target named is T3, ERG (Homo sapiens, UniProt P11308 1-479).
T3 sequence: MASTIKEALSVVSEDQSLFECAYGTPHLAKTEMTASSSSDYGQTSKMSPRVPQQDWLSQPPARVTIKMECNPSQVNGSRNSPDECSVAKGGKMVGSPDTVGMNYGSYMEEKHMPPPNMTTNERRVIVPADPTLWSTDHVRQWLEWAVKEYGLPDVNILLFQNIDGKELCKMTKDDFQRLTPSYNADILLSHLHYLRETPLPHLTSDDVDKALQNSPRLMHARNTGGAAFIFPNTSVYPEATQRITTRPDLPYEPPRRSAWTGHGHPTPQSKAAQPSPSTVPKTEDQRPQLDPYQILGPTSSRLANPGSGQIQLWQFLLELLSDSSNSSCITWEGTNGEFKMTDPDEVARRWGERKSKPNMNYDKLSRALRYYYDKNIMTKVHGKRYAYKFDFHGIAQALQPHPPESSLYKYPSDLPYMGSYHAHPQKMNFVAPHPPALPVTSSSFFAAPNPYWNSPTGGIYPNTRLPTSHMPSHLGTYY
In outline:
as §1

For a further assay, the target named is SPIB (Homo sapiens, UniProt Q01892 1-262). In outline: as §1
Another assay has as its target T4, ELK3 (Homo sapiens, UniProt P41970 1-407).
T4 sequence: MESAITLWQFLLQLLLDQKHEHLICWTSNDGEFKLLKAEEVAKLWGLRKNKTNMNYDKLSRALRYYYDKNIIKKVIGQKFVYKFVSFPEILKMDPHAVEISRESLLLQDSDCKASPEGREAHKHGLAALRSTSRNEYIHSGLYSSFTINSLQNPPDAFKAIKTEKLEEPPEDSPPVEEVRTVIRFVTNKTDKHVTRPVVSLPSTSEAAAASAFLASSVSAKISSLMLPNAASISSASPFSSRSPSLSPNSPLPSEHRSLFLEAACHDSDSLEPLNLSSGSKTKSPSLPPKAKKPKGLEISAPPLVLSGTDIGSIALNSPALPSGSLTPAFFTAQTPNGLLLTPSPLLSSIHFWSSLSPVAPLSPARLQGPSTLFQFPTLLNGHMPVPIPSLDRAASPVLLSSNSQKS
In outline:
as §1

In the next assay the target is ETV5 (Homo sapiens, UniProt P41161 1-510). The method in brief:
as §1

The next assay has as its target T5, SPIC (Homo sapiens, UniProt Q8N5J4 1-248).
T5 sequence: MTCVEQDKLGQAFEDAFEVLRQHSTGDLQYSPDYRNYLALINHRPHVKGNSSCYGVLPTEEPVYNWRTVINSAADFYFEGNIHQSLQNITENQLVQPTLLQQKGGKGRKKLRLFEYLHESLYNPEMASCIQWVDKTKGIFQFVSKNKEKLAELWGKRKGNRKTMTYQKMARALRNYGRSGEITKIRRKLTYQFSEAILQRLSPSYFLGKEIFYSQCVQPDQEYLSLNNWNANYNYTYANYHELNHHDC
In outline:
as §1

For a further assay, the target named is T6, ELK4 (Homo sapiens, UniProt P28324-2 1-405).
T6 sequence: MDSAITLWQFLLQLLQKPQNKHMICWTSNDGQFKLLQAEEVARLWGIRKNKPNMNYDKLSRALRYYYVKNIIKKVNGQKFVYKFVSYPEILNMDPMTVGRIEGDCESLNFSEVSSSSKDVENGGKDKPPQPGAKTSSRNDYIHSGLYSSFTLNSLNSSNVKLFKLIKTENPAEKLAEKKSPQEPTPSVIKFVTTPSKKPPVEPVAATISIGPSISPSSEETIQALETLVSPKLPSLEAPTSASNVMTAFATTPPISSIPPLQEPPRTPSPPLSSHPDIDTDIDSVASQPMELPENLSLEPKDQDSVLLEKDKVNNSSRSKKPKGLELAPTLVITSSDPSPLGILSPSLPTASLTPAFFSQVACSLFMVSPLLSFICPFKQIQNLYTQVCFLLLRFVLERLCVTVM
The method in brief: as §1

For the next assay, the target named is ETV1 (Homo sapiens, UniProt P50549 1-477). The method in brief:
as §1

The next assay deals with T7, ERF (Homo sapiens, UniProt P50548 1-548).
T7 sequence: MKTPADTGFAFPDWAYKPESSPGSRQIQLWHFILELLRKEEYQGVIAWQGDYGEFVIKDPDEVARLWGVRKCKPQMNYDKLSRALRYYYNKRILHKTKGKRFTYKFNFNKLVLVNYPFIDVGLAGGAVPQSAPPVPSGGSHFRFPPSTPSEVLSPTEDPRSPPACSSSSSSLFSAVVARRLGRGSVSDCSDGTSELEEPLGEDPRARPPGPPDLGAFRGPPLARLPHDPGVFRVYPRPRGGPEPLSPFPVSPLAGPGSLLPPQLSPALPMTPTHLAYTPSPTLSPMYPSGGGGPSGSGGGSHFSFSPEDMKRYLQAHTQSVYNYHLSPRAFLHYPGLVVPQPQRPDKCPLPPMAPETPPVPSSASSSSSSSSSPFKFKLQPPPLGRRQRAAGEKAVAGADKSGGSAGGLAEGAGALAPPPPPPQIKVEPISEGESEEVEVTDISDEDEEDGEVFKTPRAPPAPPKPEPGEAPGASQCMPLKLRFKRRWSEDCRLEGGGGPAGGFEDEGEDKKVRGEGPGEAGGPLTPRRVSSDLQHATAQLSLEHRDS
In outline: as §1

The next assay has as its target T8, ETS2 (Homo sapiens, UniProt P15036 1-469).
T8 sequence: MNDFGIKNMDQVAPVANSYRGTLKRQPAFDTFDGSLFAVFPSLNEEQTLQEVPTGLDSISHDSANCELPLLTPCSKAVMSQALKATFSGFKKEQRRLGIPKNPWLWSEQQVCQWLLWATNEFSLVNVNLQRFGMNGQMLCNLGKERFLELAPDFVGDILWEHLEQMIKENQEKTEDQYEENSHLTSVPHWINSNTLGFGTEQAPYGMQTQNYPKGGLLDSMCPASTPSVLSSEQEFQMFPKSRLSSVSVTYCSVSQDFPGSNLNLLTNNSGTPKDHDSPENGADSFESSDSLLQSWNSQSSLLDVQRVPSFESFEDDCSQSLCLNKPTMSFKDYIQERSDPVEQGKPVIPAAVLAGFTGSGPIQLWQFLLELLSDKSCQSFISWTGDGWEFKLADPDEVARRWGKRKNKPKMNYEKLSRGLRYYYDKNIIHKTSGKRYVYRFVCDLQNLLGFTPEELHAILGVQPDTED
In outline:
as §1

In the next assay the target is T9, SPDEF (Homo sapiens, UniProt O95238 1-335).
T9 sequence: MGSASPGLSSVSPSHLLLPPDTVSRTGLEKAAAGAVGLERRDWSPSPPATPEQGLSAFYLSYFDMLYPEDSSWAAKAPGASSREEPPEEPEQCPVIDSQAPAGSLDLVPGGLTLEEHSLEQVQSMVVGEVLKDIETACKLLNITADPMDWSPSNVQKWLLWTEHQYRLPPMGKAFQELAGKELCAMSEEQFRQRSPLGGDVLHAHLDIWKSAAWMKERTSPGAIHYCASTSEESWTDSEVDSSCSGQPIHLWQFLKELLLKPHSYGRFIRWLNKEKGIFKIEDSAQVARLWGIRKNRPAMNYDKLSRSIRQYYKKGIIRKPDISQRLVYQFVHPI
The method in brief:
as §1

A further assay addresses T10, ETV7 (Homo sapiens, UniProt Q9Y603 1-341).
T10 sequence: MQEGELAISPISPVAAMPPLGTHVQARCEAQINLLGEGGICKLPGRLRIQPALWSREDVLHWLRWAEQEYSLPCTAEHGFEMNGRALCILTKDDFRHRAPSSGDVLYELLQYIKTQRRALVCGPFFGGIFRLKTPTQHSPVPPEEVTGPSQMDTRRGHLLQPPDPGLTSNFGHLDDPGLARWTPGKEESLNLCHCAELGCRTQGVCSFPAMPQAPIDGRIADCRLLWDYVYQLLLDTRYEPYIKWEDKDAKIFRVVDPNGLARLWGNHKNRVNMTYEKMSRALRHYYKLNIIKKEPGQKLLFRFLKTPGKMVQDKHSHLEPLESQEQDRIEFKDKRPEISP
In outline: as §1

Another assay has as its target T11, ETV3 (Homo sapiens, UniProt P41162-2 1-143).
T11 sequence: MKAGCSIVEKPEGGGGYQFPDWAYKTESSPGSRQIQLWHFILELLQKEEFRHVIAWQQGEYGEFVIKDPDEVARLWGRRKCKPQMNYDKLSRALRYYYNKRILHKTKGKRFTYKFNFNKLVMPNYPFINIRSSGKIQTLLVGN
In outline: as §1

For another assay, the target named is ETV6 (Homo sapiens, UniProt P41212 1-452). In outline: as §1

In publication PMC7862700, “An all-to-all approach to the identification of sequence-specific readers for epigenetic DNA modifications on cytosine” one finds binding signal data, which are given here for one sequence.

Chain of ETV1 (P50549 whole entry): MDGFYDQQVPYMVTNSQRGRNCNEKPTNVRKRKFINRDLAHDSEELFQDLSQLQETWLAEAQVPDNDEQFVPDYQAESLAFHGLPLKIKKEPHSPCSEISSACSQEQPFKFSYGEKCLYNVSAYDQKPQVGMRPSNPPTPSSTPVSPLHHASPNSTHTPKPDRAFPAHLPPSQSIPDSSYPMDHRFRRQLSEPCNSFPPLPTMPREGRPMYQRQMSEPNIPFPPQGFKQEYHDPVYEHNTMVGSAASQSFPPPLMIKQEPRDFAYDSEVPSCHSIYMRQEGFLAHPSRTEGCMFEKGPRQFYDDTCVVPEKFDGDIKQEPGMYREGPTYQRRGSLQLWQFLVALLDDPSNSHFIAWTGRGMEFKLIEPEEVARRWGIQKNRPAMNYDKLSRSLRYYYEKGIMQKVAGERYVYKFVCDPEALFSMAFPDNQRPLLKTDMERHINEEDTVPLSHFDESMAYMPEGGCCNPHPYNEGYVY
Chain of ETV6 (P41212 whole entry): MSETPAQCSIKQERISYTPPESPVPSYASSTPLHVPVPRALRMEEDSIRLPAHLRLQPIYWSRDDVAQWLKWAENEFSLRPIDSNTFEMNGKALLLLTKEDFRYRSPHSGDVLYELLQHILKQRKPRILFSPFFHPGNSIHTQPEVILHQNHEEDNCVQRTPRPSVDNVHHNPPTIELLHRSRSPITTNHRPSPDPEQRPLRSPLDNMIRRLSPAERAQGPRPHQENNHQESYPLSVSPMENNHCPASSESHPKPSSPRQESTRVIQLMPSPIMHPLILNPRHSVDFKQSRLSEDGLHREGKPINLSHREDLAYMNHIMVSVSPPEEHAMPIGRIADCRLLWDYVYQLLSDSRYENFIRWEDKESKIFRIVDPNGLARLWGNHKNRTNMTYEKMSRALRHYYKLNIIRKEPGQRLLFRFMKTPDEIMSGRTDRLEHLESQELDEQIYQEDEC
Chain of SPIB (Q01892 whole entry): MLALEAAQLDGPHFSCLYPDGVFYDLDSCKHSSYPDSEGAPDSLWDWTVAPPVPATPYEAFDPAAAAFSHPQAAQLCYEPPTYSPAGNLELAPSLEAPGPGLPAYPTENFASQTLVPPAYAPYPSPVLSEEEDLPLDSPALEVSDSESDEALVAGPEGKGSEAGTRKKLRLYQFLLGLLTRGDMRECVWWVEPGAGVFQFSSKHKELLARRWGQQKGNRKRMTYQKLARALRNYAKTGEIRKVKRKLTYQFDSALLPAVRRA
Chain of ETV5 (P41161 whole entry): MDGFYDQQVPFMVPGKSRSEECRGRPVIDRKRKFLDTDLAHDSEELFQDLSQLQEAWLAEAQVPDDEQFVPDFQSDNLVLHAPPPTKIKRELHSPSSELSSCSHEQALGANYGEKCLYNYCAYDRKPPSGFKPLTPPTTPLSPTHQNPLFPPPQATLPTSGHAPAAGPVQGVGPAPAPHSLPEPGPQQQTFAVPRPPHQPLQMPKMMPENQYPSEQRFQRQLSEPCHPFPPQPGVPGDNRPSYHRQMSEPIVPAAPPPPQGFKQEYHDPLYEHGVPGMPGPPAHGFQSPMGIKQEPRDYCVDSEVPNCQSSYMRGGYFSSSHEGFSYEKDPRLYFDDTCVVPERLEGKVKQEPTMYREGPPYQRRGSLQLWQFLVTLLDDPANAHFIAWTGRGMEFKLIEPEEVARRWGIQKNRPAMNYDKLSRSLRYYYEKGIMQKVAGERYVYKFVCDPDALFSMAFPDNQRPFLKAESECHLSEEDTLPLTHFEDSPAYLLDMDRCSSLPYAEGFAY

AGCGTC: the binding signal with ELK1 is 1.05 fold enrichment (6-mer frequency, TF over GST control); with GABPA, 1.07 fold enrichment (6-mer frequency, TF over GST control); with ERG it was 1.1 fold enrichment (6-mer frequency, TF over GST control); with SPIB, 1.04 fold enrichment (6-mer frequency, TF over GST control); in the assay with ELK3, 1.05 fold enrichment (6-mer frequency, TF over GST control); with ETV5, 1.04 fold enrichment (6-mer frequency, TF over GST control). For the same sequence, the binding signal in the assay with SPIC was 1.11 fold enrichment (6-mer frequency, TF over GST control); in the assay with ELK4 it was 1.01 fold enrichment (6-mer frequency, TF over GST control); with ETV1, 1.04 fold enrichment (6-mer frequency, TF over GST control); with ERF, 1.07 fold enrichment (6-mer frequency, TF over GST control); with ETS2, 1.02 fold enrichment (6-mer frequency, TF over GST control); with SPDEF it was 1.08 fold enrichment (6-mer frequency, TF over GST control). For the same sequence, the binding signal was 1.06 fold enrichment (6-mer frequency, TF over GST control) with ETV7; 1.01 fold enrichment (6-mer frequency, TF over GST control) in the assay with ETV3; 1.02 fold enrichment (6-mer frequency, TF over GST control) with ETV6.
